Here are results for 15 compounds from the supplement of paper PMC4100887.

Where a name gives a salt, the structure may show the parent alone. ± gives the standard deviation of the averaged measurements.

In this assay the test system is IMR-90. The assay can be described thus: relative cell viability (ATPlite) vs untreated control (fraction); higher = less toxic. Particulars: 1 µM; 72 h.
For the compound `O=C(Nc1cc(Cl)cc2c1[nH]c1cnccc12)c1cccnc1` [IKK Inhibitor X], the relative cell viability came out at 0.946 ± 0.061.

For the compound `Cc1cc(C=C2C(=O)C=CC2=O)cc(C)c1O`, the relative cell viability came out at 0.928 ± 0.045.

`COc1cc2ncnc(Nc3ccc(Cl)cc3Cl)c2cc1OC` [Ste11 MAPKKK Activation Inhibitor]: the relative cell viability came out at 0.946 ± 0.13.

Compound `Nc1nccc(-c2c(-c3ccc(F)cc3)ncn2C2CCNCC2)n1` gave a relative cell viability of 0.923 ± 0.084.

`O=C(Nc1cccc(Nc2nccc(Nc3cccc(C(F)(F)F)c3)n2)c1)C1CC1` [Aurora Kinase Inhibitor III]: the relative cell viability turned out to be 0.892 ± 0.074.

`Cn1c(O)c(-c2[nH]c3ccccc3c2N=O)c2ccc(Br)cc21` [GSK-3 Inhibitor IX, Control, MeBIO] came in with a relative cell viability of 0.976 ± 0.047.

The compound `N#Cc1c(NC(=O)c2cccc3ccccc23)sc2c1CCCC2` [JNK Inhibitor IX] registered a relative cell viability of 0.97 ± 0.044.

The compound `Cc1cc2ncc(-c3ccccc3)nc2cc1C` had a relative cell viability of 0.969 ± 0.069.

For the compound `Cc1ccc(S(=O)(=O)/C=C/C#N)cc1`, the relative cell viability came to 1.01 ± 0.032.

Compound `COc1cc2ncnc(Nc3cccc(O)c3)c2cc1OC` [WHI-P180, Hydrochloride] displayed a relative cell viability of 0.912 ± 0.092.

As for `O=c1cc(N2CCOCC2)oc2c1ccc1ccccc12` [DNA-PK Inhibitor II], the relative cell viability came out at 1 ± 0.061.

As for `COc1ccc2nc3n[nH]c(C)c3c(NCCOCCO)c2c1`, the relative cell viability was found to be 1 ± 0.077.

Consider `c1ccc(-c2cnc(Nc3ccc(OCCN4CCCC4)cc3)s2)cc1` [Flt-3 Inhibitor III], for which the relative cell viability stood at 0.924 ± 0.052.

In the case of `CC[C@@H](CO)Nc1nc(NCc2ccc(-c3ccccn3)cc2)c2ncn(C(C)C)c2n1` [CR8, (S)-Isomer], the relative cell viability was found to be 0.107 ± 0.035.

`O=C1NC(=O)c2c1c1c3ccccc3[nH]c1n1cncc21` [Isogranulatimide] had a relative cell viability of 1.01 ± 0.063.
